Rows were chosen to be rich in hits. Some 3.1% of all compounds tested hit in one or more screens of this group.
BRCA1 expr act – increases BRCA1 expression. Potency, µM (highest dose often 46.1 µM), most hits filed as activators. MCF7-BRCA1-FFLuc reporter, luminescence, 48 h; response scale: scaled: vehicle 0%, 10 µM genistein 100%. AID 624202. 380,000 tested, 1.1% active; note: nearly all actives have a fitted effect of over 80% in size
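Cells: MCF7-BRCA1-FFLuc, 2000/well. Exposure: 48 h, 37 °C, 5% CO2. Read: luminescence, 15 min post-substrate. Controls: genistein 10 microM (maximal activation), DMSO (neutral).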
IL2 activator – activates IL-2 in a cell-based reporter assay; activation, % (series mostly up to about 46 µM); 360,000 tested, 0.065% active; IL-2 activation reporter assay, cell-based qHTS; stimulated with anti-CD3/CD4/CD28 beads; in transgenic mouse T cells; in the data active = activation above about 50%; inconclusive = mostly about 30% to 49%
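Quantitative HTS in unstimulated transgenic mouse T cells, with memory T cells as non-tolerant control and PMA/ionomycin as tolerance-bypass control. Compound pretreatment lasted 60 minutes before 18 h bead stimulation; EGFP/DsRed fluorescence read.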
Nrf2 activator – activators of Nrf2 (ARE) signaling. AREc32 ARE-luciferase reporter (MCF7-derived line), luminescence, 24 h. AID 624171. 410,000 tested, 0.31% active. Potency, µM (highest dose often 46.1 µM), actives largely listed as activators; note: nearly all actives have a fitted effect of over 65% in size
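AREc32_Fluc, 1000 cells/well, OPTI-MEM + 5% FBS, o/n 37 deg C 5% CO2; 23 nL cpd by pin tool, 24 hr; Steady-Glo 30 min RT, luminescence.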
ELG1 repair inh – blocks ELG1-dependent DNA repair in HEK293T cells. HEK293T ELG1-luciferase reporter, luminescence, 16 h; DNA damage induced by 5-fluorouridine. Potency, µM (series often up to 46.1 µM), actives largely listed as inhibitors. 330,000 tested, 2.3% active; note: nearly all actives have a fitted effect of over 55% in size
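DMSO vehicle served as the neutral condition. Each well held 2,000 cells given 5-fluorouridine plus compound; after 16 hr at 37 °C/5% CO2, ONE-Glo was added and luciferase measured 30 min later.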
Hits are given with their value; - = inactive; ? = inconclusive; . = not tested or not shown; [ ] = dose if it differs, or a comment. Unless noted, calls come from the whole dose curve; as a rule, active = well fitted curve in the direction sought with a large enough effect; inconclusive = small, poorly fitted or top-dose-only effect, or another doubt; inactive = no such curve, though single readings can be large; an effect the other way counts as inactive or inconclusive.

SMILES	BRCA1 expr act	IL2 activator	Nrf2 activator	ELG1 repair inh
O=C(Cn1cc(C(F)(F)F)ccc1=O)N/N=C/c1ccccc1O	-	-	-	18µM
O=[N+]([O-])c1cccc(N=Nc2ccc(O)cc2O)c1	-	-	?	.
CC1CCC(C(C)C)C(OC(=O)Cn2c(-c3ccc(F)cc3)[n+](C)c3ccccc32)C1 (stereo unspecified)	-	-	-	16µM
O=[N+]([O-])c1cc(-c2n(-c3ccccn3)c3ccccc3[n+]2-c2ccccn2)ccc1Cl	-	-	-	18µM
COc1cccc(NS(=O)(=O)c2ccc3[nH]cc(C(=O)N(C)C4CCCCC4)c(=O)c3c2)c1	.	.	-	.
COc1ccc(CNC(=O)C[C@@H]2C=C[C@@H](NS(=O)(=O)c3cccc(OC)c3)[C@@H](CO)O2)cc1	.	-	.	.
NNc1nc(Nc2ccccc2)nc(Nc2ccccc2)n1	-	-	-	16µM
C[C@@H]1CN([C@H](C)CO)C(=O)c2cccc(NC(=O)Nc3ccc(F)cc3)c2O[C@H]1CN(C)C(=O)Nc1ccc(C(F)(F)F)cc1	-	-	-	6.5µM
COc1ccc(OC)c(C2CC(=O)Nc3c2c(=O)n(C)c2ncnn32)c1 (stereo unspecified)	-	.	-	.
CCOC(=O)C(=CNc1ccc(C(F)(F)F)cc1)C(=O)OCC	-	-	-	-
c1ccc(CSc2nnc(C3CCNCC3)o2)cc1	.	.	-	.
COCCN(Cc1cc2cc(C)c(C)cc2nc1Cl)C(=O)Nc1ccccc1	-	-	-	?
COc1cc(S(=O)(=O)N2CCOCC2)ccc1NC(=O)COC(=O)CC12CC3CC(CC(C3)C1)C2	-	-	-	18.4µM
CCOc1cc(C(=O)N2CC(=O)Nc3ccc(F)cc3C2c2ccccc2)cc(OCC)c1OCC (stereo unspecified)	.	.	-	.
CCOC(=O)N1CCN(C(=O)C2CCCN(Cc3nc(-c4ccc(Cl)cc4)oc3C)C2)CC1 (stereo unspecified)	-	-	-	4.61µM
COc1cc(/C=C/CNC[C@H]2O[C@@H](n3cnc4c(N)ncnc43)[C@H](O)[C@@H]2O)ccc1O	-	-	-	.
CCS(=O)(=O)N1CCc2cc(C(=O)NC(C)c3ccccc3)ccc21 (stereo unspecified)	-	.	-	.
CN(C(=O)c1ccc2c(c1)SC1=NS(=O)(=O)CCN12)C(c1ccccc1)c1ccccc1	-	-	-[9.22 µM]	26µM
COc1ccc2c(c1)CC/C(=C/c1cc(OC)c(OC)c(OC)c1)C2=O	-	-	-	18.3µM
CCOC(=O)c1cnc2c(Cl)cc(Cl)cc2c1Nc1cc(C(=O)O)ccc1C	-	.	-	.
COc1ccc(NS(=O)(=O)c2ccc3[nH]c4c(c3c2)CCCCC4)cc1	.	.	-	.
COc1ccc([N+](=O)[O-])cc1NC(=O)C(C)OC(=O)/C=C/c1ccco1 (stereo unspecified)	-	-	13µM	-
CCc1nn(CC(=O)NCc2ccc(OC)c(OC)c2)c(=O)c2cc3sc(C)cc3n12	.	.	-	.
CCOC(=O)c1ccc(NC(=O)N(CC)CC)cc1	2.5µM	-	-	?
O=C(NCc1ccccn1)c1cc(Cl)ccc1OCc1ccccc1	-	-	-	16µM
SMILES	BRCA1 expr act	IL2 activator	Nrf2 activator	ELG1 repair inh
COc1ccc(-c2cnc(N)nc2-c2ccc(OC)cc2O)cc1	-	-	-	23µM
CC(OC(=O)/C=C/c1ccco1)C(=O)Nc1cccc([N+](=O)[O-])c1 (stereo unspecified)	-	-	?	-
Cc1cc(C)n2nc(SCC(=O)N3CCc4ccccc43)nc2n1	-	-	-[9.22 µM]	?
CN(C)/C=C/c1c([N+](=O)[O-])c2ccc(O)cc2n1-c1ccccc1	-	-	-	7.3µM
Cn1nc(C(=O)NNC(=O)c2cccc(Cl)c2)ccc1=O	-	-	-	-
Cc1cccc(OCc2n(CC(=O)OC3CC(C)CCC3C(C)C)c3ccccc3[n+]2C)c1 (stereo unspecified)	-	-	-	?
CN(C)CCN(Cc1ccco1)C(=O)c1cc2c(s1)-c1ccccc1OC2	.	.	-	.
COc1ccc2nc(Nc3nc(C)c(C(C)=O)s3)sc2c1	?	-	?	?
CC1Cc2ccccc2N1C(=O)CN1CCC(n2nnc3cc(C(F)(F)F)ccc32)CC1 (stereo unspecified)	-	-	-	21µM
COCCN(Cc1cc2cc(C)ccc2nc1Cl)C(=O)Nc1ccccc1OC	-	-	-	21µM
N#Cc1nc(COc2ccccc2Cl)oc1NCCc1ccccc1	.	.	-	.
COc1ccc(-c2cc(C(F)(F)F)nc(SCC(=O)NCc3ccco3)n2)cc1OC	-	-	-	23µM
C[C@H]1COC(=O)[C@H](NC(=O)OCC2c3ccccc3-c3ccccc32)C/C=C\C[C@H](CC(=O)N(CCO)Cc2ccccc2)C(=O)N1	-	-	-	25.9µM
CCOc1ccc2c(c1)c(=O)c(C(=O)c1ccc(CC)cc1)cn2CC(=O)Nc1ccc2c(c1)OCCO2	-	.	-	.
Oc1ccc(C[C@H]2CNC(=S)N2CC2CCCN2C[C@H](Cc2ccccc2)N2C[C@H](Cc3ccc(O)cc3)N(CC3CCCCC3)C2=S)cc1 (stereo partly specified)	-	-	-	.
O=C(CSc1nnc2ccc3ccccc3n12)c1ccc(F)cc1	.	.	13µM	.
